G9a inh: G9a (human) methyltransferase inhibition | Q96KQ7 | G9a H3K9 monomethylation, AlphaScreen, 2 h | Potency, µM (titrated, usually from 102 µM), for the others: at the top dose activity, negative = inhibition, usual class: inhibitors | actives 8.8% (n = 350,000) | AID 504332; further: on the % scale 0 is the no-effect control and ±100 the full control effect; nearly all actives have a fitted effect of over 75% in size
Target sequence (Q96KQ7 913-1193 limits assumed): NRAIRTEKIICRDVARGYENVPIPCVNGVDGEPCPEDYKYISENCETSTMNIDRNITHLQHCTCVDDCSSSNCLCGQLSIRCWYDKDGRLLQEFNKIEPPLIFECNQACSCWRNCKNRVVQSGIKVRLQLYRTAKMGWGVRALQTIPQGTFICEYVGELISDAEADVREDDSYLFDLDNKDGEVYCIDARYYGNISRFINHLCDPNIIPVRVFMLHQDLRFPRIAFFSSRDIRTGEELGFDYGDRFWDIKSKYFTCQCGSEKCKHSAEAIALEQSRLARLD
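Enzyme 20 nM + cpd, 15 min RT; add b-H3K9 pep 500 nM / SAM 20 uM; 2 h RT; anti-H3K9me1 Ab 0.5 ug/mL + SA donor / anti-rabbit acceptor beads 20 ug/mL each, 10 min; AlphaScreen read.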
BAZ2B inh: blocks human BAZ2B | AlphaScreen BAZ2B-H3K14Ac peptide displacement | AID 504333 | actives 4.4% (n = 360,000) | Potency, µM (doses to about 114 µM), without a hit: at the highest dose activity change, negative = inhibition, actives largely listed as inhibitors | Q9UIF8; further: on the % scale 0 is the no-effect control and ±100 the full control effect; nearly all actives have a fitted effect of over 60% in size
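BAZ2B 50 nM plus b-H3(5-23)K14Ac 50 nM, PBS pH 7.4/0.01% Tween-20, 30 min RT; compound added (max 110 uM), 30 min RT; streptavidin donor/Ni-chelate acceptor beads 10 ug/mL final, 20 min dark; AlphaScreen read.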
L3MBTL1 block: inhibitors of human L3MBTL1 | actives 0.66% (n = 230,000) | AID 485360 | AlphaScreen L3MBTL1–H3K9me1 peptide binding | Q9Y468 | Potency, µM (top dose mostly 57.1 µM), inactives show at the highest dose activity, negative = inhibition, hits mostly inhibitors; further: on the % scale 0 is the no-effect control and ±100 the full control effect; nearly all actives have a fitted effect of over 60% in size
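First, the protein-peptide complex forms for 30 min at room temperature (L3MBTL1 50 nM, biotinylated H3K9me1 peptide 75 nM). Next, compounds are pin-transferred and incubated 30 min. Finally, AlphaScreen beads are added and read after 30 min.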
Sfp PPTase inh: blocks B. subtilis Sfp PPTase activity; Potency, µM, for the others: largest response in the series, negative = inhibition, hits mostly inhibitors; Biochemical Sfp PPTase activity, qHTS; actives 3.5% (n = 310,000); Q9F4F7; AID 1490;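 further: the enzyme is Sfp with the accession as filed and its product quenches rhodamine fluorescence; 0% = enzyme reaction without inhibitor and -100% = no enzyme wells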
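Sfp 15 nM + cpd, 15 min RT; start w/ rhodamine-CoA 5 uM, BHQ-2-YbbR 12.5 uM (final); 50 mM Hepes pH 7.6, 10 mM MgCl2, 0.01% NP-40, 0.01% BSA; read 525/598 nm at 0 and 30 min.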
JMJD2A Tudor: inhibitors of human JMJD2A Tudor domain. Potency, µM (highest dose often 114 µM), for inactives: top-dose activity change, negative = inhibition, usual class: inhibitors. O75164. AlphaScreen JMJD2A-Tudor / H3K4me3 peptide binding. actives 4.4% (n = 390,000). AID 504339; further: on the % scale 0 is the no-effect control and ±100 the full control effect; nearly all actives have a fitted effect of over 50% in size
HP1b binding inh: inhibitors of HP1-beta chromodomain binding to methylated histone tails. P83916. AlphaScreen HP1-beta / biotin-H3K9me3 peptide binding. Potency, µM (series often up to 114 µM), without a hit: at the highest dose activity change, negative = inhibition, most hits filed as inhibitors. actives 0.56% (n = 390,000); further: nearly all actives have a fitted effect of over 70% in size
Target sequence (P83916 whole entry, looked up): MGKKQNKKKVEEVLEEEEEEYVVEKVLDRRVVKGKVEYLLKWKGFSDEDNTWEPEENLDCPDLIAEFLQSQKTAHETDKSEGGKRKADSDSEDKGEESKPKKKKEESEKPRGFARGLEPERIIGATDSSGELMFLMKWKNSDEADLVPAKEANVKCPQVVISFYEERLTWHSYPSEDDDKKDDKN
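Compound inhibition of the preformed complex between 50 nM HP1-beta and 50 nM biotinylated H3K9me3 peptide was read by AlphaScreen. Buffer was PBS pH 7.4 with 0.01% Tween-20. Incubations ran 30 min at room temperature, with 10 ug/mL donor/acceptor beads.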
Numbers without * were called inactive; ? = inconclusive; / = no result given; ! = not confirmed by another sample; [ ] = another dose, or the depositor's remark. Shown are actives, neighbours in structure and some others; about 12% of the full set was active somewhere. The call rests on the fitted dose curve; in most records, active means well fitted curve in the direction sought with a large enough effect; inconclusive means small, poorly fitted or top-dose-only effect, or another doubt; inactive means no such curve, though single readings can be large; an effect the other way counts as inactive or inconclusive. Potency means the concentration at half of the fitted maximal effect.

SMILES	G9a inh	BAZ2B inh	L3MBTL1 block	Sfp PPTase inh	JMJD2A Tudor	HP1b binding inh
C/C(=N\NC(=O)c1ccc(N(C)C)cc1)c1ccc(C)cc1C	?	?	-16%	-5%	-26%	20%
Cc1ccc(/C(O)=C2/C(=O)C(=O)N(c3ccccn3)C2c2ccc([N+](=O)[O-])cc2)cc1 (stereo not given)	71µM*	4%	-7%	6%	-32%	6%
COc1ccc(CN(C)CC2CCCN(CCc3ccc(F)cc3)C2)cc1OC (stereo not given)	-7%	-14%	2%	13%	-5%	22%
O=C(NCCCN1CCCC1=O)c1cccs1	-4%[12.7 µM]	0%	/	-6%	-10%	12%
CCN(CC(=O)Nc1ccc(NC(C)=O)cc1)C(=O)c1cccc(S(=O)(=O)N2CCc3ccccc3C2)c1	3.2µM*	-6%	4%	/	-6%	28%
COc1ccc(NC(C)C(=O)Nc2ccc(C(C)(C)C)cc2)cc1Cl (stereo not given)	?	45µM*	/	12%	?	-37%
CCCC1(C(=O)OCC)NC(c2ccc(OC)cc2OC)C2C(=O)N(c3ccccc3)C(=O)C21 (stereo not given)	13%[59 µM]	12%	-2%	-15%	-6%	19%
N#Cc1cc(Oc2cccc3cccnc23)c(-n2nnc3ccccc32)cc1C#N	?	-4%	14%	50µM*	-6%	42%
Cc1ccc(OCCN2CCN(c3nc(NCc4ccco4)c4ccccc4n3)CC2)cc1	?	?	-10%	-20%	56µM*	-34%
CCOc1ccc(N2C(=O)C(=O)/C(=C(/O)c3ccccc3)C2c2ccccc2[N+](=O)[O-])cc1 (stereo not given)	45µM*	-8%	4%	?	-27%	7%
Cc1ccnc2nc(C(=O)OCC(=O)N(CC(C)C)C3CCS(=O)(=O)C3)nn12 (stereo not given)	-10%[12.7 µM]	-3%	5%	/	7%	39%
O=c1c(-c2cccc(Cl)c2)nc2cncnc2n1Cc1ccccc1Cl	8%[12.7 µM]	/	/	?	/	/
CC[C@H](CO)Oc1cc(NCc2ccc(Cl)c(Cl)c2)c2ncn(C(C)C)c2c1	/	/	-27%	/	32µM*	-15%
CCCCCNc1nc2sc3c(c2c(=O)n1-c1cccc(Cl)c1)CCN(C)C3	50µM*	-23%	?	1%	-21%	-5%
Cn1c(SCC(=O)NNC(=S)Nc2ccccc2)nnc1-c1ccccc1	?	1%	5%	14%	-16%	37%
Cc1cccc(C(C)(C)C)c1OCCn1ccnc1	18µM*	79µM*	-4%	2%	1.3µM*	50µM*
Cc1cccc(N=C2NC(=O)/C(=C/c3cccn3C)S2)c1	/	40µM*	-24%	-14%	?	2%
CC1CCN(Cc2c(C#N)c3ccccc3n2C)CC1	25µM*	18%	6%	-4%	13%	93%
COc1ccc([N+](=O)[O-])cc1NC(=O)c1ccco1	-18%	-11%	-6%	4%	-19%	1%
COc1ccccc1CCC(=O)N(CCC1=CCCCC1)c1c(N)n(Cc2ccccc2)c(=O)[nH]c1=O	50µM*	5%	-6%	/	-14%	4%
O=C(CCNS(=O)(=O)c1c(Cl)cccc1Cl)OCC(=O)c1ccccc1	?	1%	12%	4%	-5%	30%
CC(C)(C)c1ccc(-c2nc(NC(=O)CSc3ncnc4sc5c(c34)CCCC5)ns2)cc1	-1%[59 µM]	1%	/	/	-11%	41%
N#Cc1nc(Nc2ccc3ccccc3c2)nc(NC2CCCC2)n1	/	/	/	/	-16%	/
O=S(=O)([O-])CCC[n+]1ccc(Oc2ccccc2)cc1	28µM*	-38%	0%	-6%	11%	35%
CCCC[C@]12Cc3cc(C#N)ccc3C(O1)c1c(cc(-c3ccccc3)oc1=O)O2	/	6%[22.9 µM]	/	3%	/	/
CCOc1ccc(C(=O)NCCS(=O)(=O)N2CCN(c3cccc(Cl)c3)CC2)cc1	5%[59 µM]	14%	/	/	-15%	75%
C=CCn1c(CCCOc2ccc(Cl)cc2Cl)nnc1SCC(=O)Nc1nccs1	40µM*	-17%	/	14%	-20%	42%
Cn1c(NN)nc2c1c(=O)n(Cc1ccccc1)c(=O)n2C	28µM*	?	/	?	-36%	-3%
CCCC1CC(C(=O)Nc2ccccc2)C(=O)O1 (stereo not given)	/	/	/	/	-10%	6%
COc1cccc(C(=O)NCCN2CCOCC2)c1	0%[12.7 µM]	-8%	-1%	24%	-8%	6%

Assay outcomes as filed in PubChem BioAssay.
